Laboratory results taken from PubChem BioAssay (NCI).
The panel holds about 83,000 compounds, 20% with a hit somewhere; the sample as a whole holds those more often.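 Cell lines were cultured in 96-well plates, exposed to a single compound concentration, and assessed for percent growth 48 hours later.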 A number with no mark means an inactive call. Calls of active or inactive are those of the source.

tested on: MDA-MB-435 melanoma; experiment: NCI-60 one-dose screen, 48 h (100 = growth as untreated, 0 = no growth, -100 = all killed); conditions: 10 µM unless noted
Experimental: Growth inhibition of the MDA-MB-435 human Melanoma tumor cell line is measured as a screen for anti-cancer activity. Cells are grown in 96 well plates and exposed to the test compound for 48 hours. Compounds are tested at a single concentration, which is 10^-5 M for most compounds. The reported endpoint is percent growth (GI% or GIPRCNT), where numbers from 0 - 100% represent growth inhibition, and numbers from -100% - 0 represent cell death. For example, a value of 40 represents 60% growth inhibition. A value of 0 means no net growth occurred over the course of the experiment. A value of -40 indicates 40% of cells at the beginning of the experiment died by the end of the experiment. A value of -100 means all cells are dead at the end of the experiment.
NCI-60 Human Tumor Cell Lines Screen was performed using the standard one-dose NCI protocol, which is described in more detail at https://dtp.cancer.gov/discovery_development/nci-60/default.htm.
Compounds with GIPRCNT values below 10 were considered active. Activity score was based on GIPRCNT using the following formula: […]
Score is 0 for GIPRCNT values of 100 or above, 50 for GIPRCNT values of 0, and 100 for GIPRCNT values of -100.

Row | Structure (SMILES) | growth
1 | O=C(CCCN1CCOCC1)Nc1ccc(Cn2nnc3c2C(=O)c2nnn(Cc4ccc(NC(=O)CCCN5CCOCC5)cc4)c2C3=O)cc1 | -78.9% (active)
2 | Oc1cccc(Nc2nccc(-c3ccc4ccccc4c3)n2)c1 | -1.27% (active)
3 | CCCCCCCCCCCCCCCC[N+]1(CC)CCCC1 | -60.6% (active)
4 | O=S(=O)(NCCCNc1cc(-c2cn(-c3ccccc3)nc2-c2cccc(O)c2)ccn1)c1ccccc1 | 52.3%
5 | Nc1ccc2c(c1)C(=O)NC2=O | 92.2%
6 | COc1cc2cc(COc3nccc(-c4ccc(Cl)cc4)n3)c(=O)[nH]c2cc1OC | 65.6%
7 | CCOC(=O)C(C#N)C1CCCCC1 (stereo not given) | 97.6%
8 | COc1cc2c(cc1O)CCc1cc(O)cc(OC)c1-2 | 96.2%
9 | C[C@@H]1CC[C@@H]2[C@@H]1[C@H](OC(=O)/C=C/c1ccccc1)[C@]1(c3ccccc3)C[C@@H](OC(=O)CO)[C@@]2(C)O1 | 99.2%
10 | O=[N+]([O-])c1cccc(-c2nc3sccn3c2-c2ccnc(NCCCNS(=O)(=O)c3ccc(Br)cc3)n2)c1 | 46.6%
11 | C=C1C(=O)O[C@H]2[C@H]1CC/C(Cn1cc(Cn3ccc4cc(Cl)ccc43)nn1)=C\CC[C@@]1(C)O[C@@H]21 | 1.14% (active)
12 | CC/C(=C(\c1ccc(O)cc1)c1ccc(OCCN(C)CCN(C)C(=O)CCCCC(=O)c2c(C)[nH]c(/C=C3\N=C(c4ccc[nH]4)C=C3OC)c2C)cc1)c1ccccc1 | 88%
13 | N=c1c2ccccc2nc2n1CCCCC2 | 103%
14 | COc1ccc(-c2cc(=O)[nH]c3c(OC)c4ccccc4c(OC)c23)cc1 | -28.9% (active)
15 | CCCCCCCCCCNC(=O)CCl | 89.6%
16 | O=C(Nc1cccc2c1C(=O)c1cccc(Nc3cccc4c3C(=O)c3cccc(NC(=O)c5ccccc5)c3C4=O)c1C2=O)c1ccccc1 | 104%
17 | CC(=O)C1=C(O)C=C2Oc3c(C(=O)/C=C/c4c(Cl)cccc4Cl)c(O)c(C)c(O)c3[C@]2(C)C1=O | -11.6% (active)
18 | CCOC(=O)c1c2c(n3ccc(NC(=O)CCN(CC)CC)cc13)C(=O)c1ncccc1C2=O | 32.7%
19 | CC[C@H](CO)Nc1nc(NCc2ccccc2)n2ncc(C(C)C)c2n1 | 11.3%
20 | COc1ccc2nc3cc(Cl)ccc3c(N3CCN(c4ccnc(N5CCN(C)CC5)n4)CC3)c2c1 | 66.5%

Row | Structure (SMILES) | growth
21 | Cc1ccc2c(c1)n([O-])c1cc(Cl)ccc1[n+]2=O | 96.8%
22 | COc1cc(NC(N)=NCC(C)(C)COc2ccc(C(F)(F)F)cc2)cnc1C#N | 61.1%
23 | O=c1c2cccc3c(Nc4c(F)cccc4F)ccc(c32)c2nc3ccccc3n12 | 111%
24 | CCOC(=O)/C=C/c1ccc(C(=O)OCC)[nH]1 | -39.5% (active)
25 | CCN(C(=O)CN1CCN(c2cc3c(cc2F)c(=O)c(C(=O)O)cn3C2CC2)CC1)c1nc(-c2ccc(OC)cc2)cs1 | 53.2%
26 | CCOC(=O)Cc1cnn(C)c1NC(=O)c1ccc(Cl)cc1NC(C)=O | 99.4%
27 | COc1ccc(C(=O)c2sc3nc4c(c(C(F)(F)F)c3c2N)CN(C(C)=O)CC4)cc1OC | 99.7%
28 | CCCCCCCCCCCCN1CCCC(C)C1 (stereo not given) | 95.9%
29 | CSc1nc(NCCCNc2ccnc3cc(Cl)ccc23)cc(-c2ccccc2)n1 | 55.4%
30 | Cc1sc2nc3[nH]/c(=C\c4ccc(Cl)cc4)c(=O)n3c(=O)c2c1C | 98%
31 | Cc1nn(-c2nc3ccccc3[nH]2)c2c1C(c1ccc3c(c1)OCO3)CC(=O)N2 (stereo not given) | 5.5% (active)
32 | COc1ccc(/C=C/C(=O)c2ccc(NC(=O)c3cc4cc5ccccc5nc4s3)cc2)cc1OC | 102%
33 | O=c1cc(-c2ccccc2)[nH]c2ccccc12 | -16.8% (active)
34 | COc1ccc(-c2cc(C(=O)N=Nc3c(O)[nH]c4ccccc34)no2)cc1 | 102%
35 | O=C1Nc2c(ccc(Cl)c2Cl)/C1=C/c1cc(Br)c(O)c(Br)c1 | -29.4% (active)
36 | COc1ccc(/C=C2\CN(C(=O)CCN3CCC(=NO)CC3)C/C(=C\c3ccc(OC)cc3)C2=O)cc1 | -61.4% (active)
37 | COc1ccc2nc3cc(Cl)ccc3c(NCCNCC(O)CO)c2c1 (stereo not given) | 28.3%
38 | O=C(CN1CCOCC1)Nc1ccc(Cn2nnc3c2C(=O)c2nnn(Cc4ccc(NC(=O)CN5CCOCC5)cc4)c2C3=O)cc1 | -77.1% (active)
39 | CCOC(=O)c1nc(Nc2cc(C)[nH]n2)c2ccccc2n1 | 96.8%
40 | C/C(Cc1ccc(Cl)cc1)=C(\c1ccc(OCCN2CCCCCC2)cc1)c1ccc(OC(=O)C2CCCCC2)cc1 | 58.7%
